According to PubChem BioAssay (NCI):
Several values for one entry are separate records, joined by “and”; a condition that tells them apart may be missing. Identical values can stand only once. This is part of a sample that, as a whole, favours compounds with a hit. Of some 83,000 tested, about 20% had one in any assay.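 Activity criterion: percent growth below 10, measured after cells in 96-well plates were exposed to a single compound concentration for 48 hours.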 Activity calls are given as the source filed them.

Test system: MDA-MB-468 breast
Experiment: NCI-60 one-dose screen, 48 h (100 = growth as untreated, 0 = no growth, -100 = all killed)
Conditions: 10 µM unless noted

Row | Compound | growth
1 | N=c1c(C(=O)OCc2ccccc2)ncc(CCl)n1O | 68.6% (inactive)
2 | COc1cc(/C=C/c2cc(/C=C/c3ccc(O)c(OC)c3)n(C(=O)Nc3ccc(F)c(Cl)c3)n2)ccc1O | -27.6% (active)
3 | CCCCCCCCC(C)OC(=O)c1nn(C(C)=O)c2ccccc12 (centres undefined) | 96.8% (inactive)
4 | COC(=O)c1c2c(c[n+]([O-])c1C)C(=O)C=CC2=O | -17.2% (active)
5 | N#C/C(=C/c1c(O)ccc2ccccc12)C(N)=O | 97.3% (inactive)
6 | Cc1cc(Nc2ccc3c(c2)OCO3)c2cc3c(cc2n1)OCO3 | 26.5% (inactive)
7 | COc1ccc2c(c1)CC=C1[C@@H]2CC[C@]2(C)C(=O)/C(=N/O)C[C@@H]12 | 63.2% (inactive)
8 | CC(C)OCc1cc(CN2CCN(c3cccc(Cl)c3)CC2)c(O)c2ncccc12 | -15.4% (active)
9 | C=CCSSC1N=CNc2nc[nH]c21 (centres undefined) | 5.55% (active)
10 | CS(=O)(=O)c1ccc(-c2nc3cc(Cl)ccc3n2CC(=O)NO)cc1 | 96% (inactive)
11 | CCN1C(=O)N(CC)C2C1NN=c1s/c(=C\c3ccc(Br)cc3)c(=O)n12 (centres undefined) | 7.21% (active)
12 | Cc1ccccc1NC(=O)c1sc2nc3c(cc2c1N)C(=O)CCC3 | -4.56% (active)
13 | Oc1c(Cl)cc(Cl)c2ccc(Cn3cc(-c4cc(F)cc(F)c4)nn3)nc12 | 38.2% (inactive)
14 | C/C(=N/NC(=O)Cn1c2ccccc2c2ccncc21)c1cccs1 | 105% (inactive)
15 | Nn1c(CN2CCN(c3cc4c(cc3F)c(=O)c(C(=O)O)cn4C3CC3)CC2)n[nH]c1=S | 99.2% (inactive)
16 | COc1ccc(-c2nc(SCC(=O)Nc3nc4ccc(C)cc4s3)[nH]c(=O)c2C#N)cc1OC | 100% (inactive)
17 | CCN(C)CCCOc1ccc(/C(=C(\C)Cc2cccc(OC)c2)c2ccc(OC(C)=O)cc2)cc1 | 101% (inactive)
18 | COc1cccc(/C=C/C(=O)Nc2cc(OC)c3c(c2)OCO3)c1 | 92.6% (inactive)
19 | COC(=O)c1c2c(c(C)[n+]([O-])c1C)C(=O)C=C(NCc1cccc(Cl)c1)C2=O | -66.3% (active)
20 | CNC(=O)c1cc(Oc2ccc(NC(=O)Nc3ccc(Cl)c(SC)c3)c(F)c2)ccn1 | 13.6% (inactive)

Row | Compound | growth
21 | CCOc1ccc2c(c1)CC[C@@H]1[C@@H]2CC[C@]2(C)[C@@H](O)[C@@H](O)C[C@@H]12 | 87.5% (inactive)
22 | COc1ccc(C(=O)N2C=Cc3ccccc3C2C#N)cc1 (centres undefined) | 82.9% (inactive)
23 | Cc1cc([N+](=O)[O-])c(C)cc1C(=O)O | 109% (inactive)
24 | COc1cc(-c2ncn(/C=C\C(=O)OC(C)C)n2)cc(C(F)(F)F)c1 | -40.6% (active)
25 | CCCCCC(=O)O[C@]1(C(C)=O)CCC2C3CCC4=CC(=O)CC[C@]4(C)C3CC[C@@]21C (some centres undefined) | -2.63% (active)
26 | Nc1nc(Nc2ccccc2SSc2ccccc2Nc2nc(N)nc(-c3cccs3)n2)nc(-c2ccsc2)n1 | 115% (inactive)
27 | CCOC(=O)c1c(Cl)c2c(n1Cc1ccc(OC)cc1)-c1oncc1CCC2 | 101% (inactive)
28 | C#CCN(C)CCCOc1ccc(NCc2ccc(C(=O)NO)cc2)cc1Cl | -5.18% (active)
29 | CCCCCC(=O)OCC(=O)O[C@@H]1C[C@]2(C(C)C)O[C@@]1(C)[C@@H]1CC[C@@H](C)[C@H]1[C@@H]2OC(=O)/C=C/c1ccccc1 | 70% (inactive)
30 | CN(C)c1ccc(/C=C/c2ccnc3ccccc23)cc1 | -9.88% (active)
31 | N#CSc1c[nH]c2cccc(/C=C/C(=O)/C=C(/C=C/c3cccc4[nH]cc(SC#N)c34)OB(F)F)c12 | -32% (active)
32 | N#Cc1nc(-c2ccccc2)oc1N1CCC(CO)C1 (centres undefined) | 92.5% (inactive)
33 | Nc1nc(-c2ccc(Cl)cc2)cc(-c2cc3ccccc3oc2=O)n1 | 94% (inactive)
34 | O=S(=O)(NCCNc1nccc(-c2c(-c3ccc(F)cc3)nc3sccn23)n1)c1ccc2ccccc2c1 | 76.4% (inactive)
35 | COc1cc2c(Nc3ccc(NC(=O)Nc4ccc(Cl)c(C(F)(F)F)c4)c(Cl)c3)ncnc2cc1OCCCN1CCN(C)CC1 | -70.1% (active)
36 | CC(CNC(Cc1ccccc1)c1ccccc1)NC(Cc1ccccc1)c1ccccc1 (centres undefined) | 14.5% (inactive)
37 | CCCCCc1c(C)[nH]c(/C=C2\N=C(c3ccc[nH]3)C=C2CC)c1C | -92.1% (active)
38 | N#Cc1c(-c2cccc([N+](=O)[O-])c2)nc(SCC(=O)c2ccc(Cl)cc2)[nH]c1=O | 110% (inactive)
39 | Cc1cc(O)c(C(C)C)cc1S(=O)(=O)O (tested in a mixture with another compound) | 91.8% (inactive) and -40.1% (active) and 115% (inactive)
